RXFP1 antagonist: RXFP1 (human) relaxin receptor antagonism; activity change, negative = inhibition, % at 57.5 µM; 350,000 tested, 0.59% active; HEK293-RXFP1, relaxin-stimulated cAMP HTRF, 30 min; stronger effect = lower value; AID 1259400;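 active = activity change of -60% or lower, but not beyond a set lower limit; inconclusive = change between -60% and -40%, or beyond the set limit; inactive = change above -40%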
RXFP1 agonist: RXFP1 (human) receptor agonism. Q9HBX9. HEK293T-RXFP1 cAMP TR-FRET, 30 min; response scale: percent of porcine relaxin response, buffer zero. Potency, µM (titrated, usually from 57.5 µM), hits mostly activators. 370,000 tested, 0.3% active. AID 2676; also: nearly all actives have a fitted effect of over 60% in size
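Agonist response is measured as cAMP accumulation in an RXFP1-transfected HEK293T line under PDE4 inhibition. Values are scaled between buffer-only and 29 nM porcine relaxin, and EC50s come from standard Hill equation fits.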
PTHR1 agonist: activates the human parathyroid hormone receptor PTHR1; Q03431; HEK293 GP2 PTHR1 cells, GloSensor cAMP luminescence, 1 h; Potency, µM (series often up to 115 µM), most hits filed as activators; 410,000 tested, 0.075% active; AID 743266; also: nearly all actives have a fitted effect of over 55% in size
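HEK-293-derived GP2 cells expressing PTHR1 and a GloSensor cAMP reporter, 3,000/well, plated overnight, given luciferin plus IBMX (each 0.5 mM as added) for 1 h at 37 °C, then compound for 1 h at 37 °C. Luminescence was read after 15 min at room temperature.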
HEK293 tox: cytotoxic in the GLP-1 receptor inverse agonist counter-screen; 410,000 tested, 0.13% active; AID 624418; HEK293 cAMP-luciferase reporter cells, luminescence, 24 h; Potency, µM (titrated, usually from 38.3 µM), most hits filed as inhibitors;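 also: loss of luciferase light is scored as toxicity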
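A 23 nL compound transfer followed 12 hours of cell culture at 37 deg C; exposure then lasted 24 hr. Luciferase assay detection reagent was dispensed and plates read for luminescence after a 12 min room-temperature wait.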
NPSR antagonist: neuropeptide S receptor (human) antagonism, cAMP; Q6W5P4; CHO-NPSR cells, cAMP TR-FRET, antagonist mode; Potency, µM (doses to about 38.3 µM), most hits filed as inhibitors; 220,000 tested, 1% active; AID 1461; also: nearly all actives have a fitted effect of over 50% in size
TSHR antagonist: human thyrotropin receptor antagonism. TSHR-expressing cells, TSH-stimulated cAMP HTRF, 2 h; stronger effect = lower value. activity change, negative = inhibition, % at 11.5 µM. 330,000 tested, 0.2% active. AID 504810;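 active = activity change below a set negative limit, meaning inhibition stronger than a set level, cut at about -70% in these data; inconclusive = activity change between two set negative limits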
Target sequence (P16473 whole entry, looked up): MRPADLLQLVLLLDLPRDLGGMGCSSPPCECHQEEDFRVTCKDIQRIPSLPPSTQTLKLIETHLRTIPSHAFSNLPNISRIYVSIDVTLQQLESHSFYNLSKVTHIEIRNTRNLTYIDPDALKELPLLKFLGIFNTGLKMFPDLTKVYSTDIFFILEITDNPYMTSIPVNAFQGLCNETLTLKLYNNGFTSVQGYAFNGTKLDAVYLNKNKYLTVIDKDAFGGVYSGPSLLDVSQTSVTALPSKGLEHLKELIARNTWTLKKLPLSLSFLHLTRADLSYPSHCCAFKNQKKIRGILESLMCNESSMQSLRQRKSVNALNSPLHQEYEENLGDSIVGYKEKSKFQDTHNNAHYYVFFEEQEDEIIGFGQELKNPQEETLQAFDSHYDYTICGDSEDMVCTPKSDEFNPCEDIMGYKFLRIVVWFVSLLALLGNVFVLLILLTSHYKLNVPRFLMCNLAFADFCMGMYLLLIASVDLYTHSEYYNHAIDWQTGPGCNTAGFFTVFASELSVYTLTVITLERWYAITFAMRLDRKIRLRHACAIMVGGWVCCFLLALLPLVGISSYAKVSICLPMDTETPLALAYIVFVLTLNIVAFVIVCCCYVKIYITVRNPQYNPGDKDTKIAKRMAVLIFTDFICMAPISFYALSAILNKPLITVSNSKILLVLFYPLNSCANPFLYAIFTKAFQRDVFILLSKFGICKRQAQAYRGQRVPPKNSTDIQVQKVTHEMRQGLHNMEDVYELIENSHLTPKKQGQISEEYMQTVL
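Cell-based HTRF cAMP assay; TSHR cells + compound, TSH EC80 (4nM final), 2 h, 37 deg C. Lysis with anti-cAMP cryptate and cAMP-d2, 30 min RT, read 665/620 nm.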
Numbers stand for hits; i = inactive; ? = inconclusive; nt = no result shown. Many of the other results were omitted from the sample, so hits are more common in it than they were. Unless noted, calls follow the shape of the dose curve; as a rule, active = well fitted curve in the direction sought with a large enough effect; inconclusive = small, poorly fitted or top-dose-only effect, or another doubt; inactive = no such curve, though single readings can be large; an effect the other way counts as inactive or inconclusive.

SMILES | RXFP1 antagonist | RXFP1 agonist | PTHR1 agonist | HEK293 tox | NPSR antagonist | TSHR antagonist
COc1cccc(NC(=O)CSc2c(C)cnc3c2c(=O)n(C)c(=O)n3C)c1 | i | i | i | i | nt | nt
COc1ccccc1C(=O)COC(=O)Cn1[nH]c(=O)c2ccccc2c1=O | i | i | i | i | nt | i
Cc1ccc(NC(=O)NNC(=O)c2cc3ccccc3cc2O)c(C)c1 | i | i | i | i | nt | i
CCOc1ccc(-c2csc(/C(C#N)=C\c3ccc(O)c([N+](=O)[O-])c3)n2)cc1 | nt | i | i | ? | i | -83
Cc1cc(NCCCn2ccnc2)n2nc(-c3ccc(F)cc3)cc2n1 | i | i | i | i | i | i
N=c1c2c(n(Cc3cccc(Cl)c3)c3c1CCC3)CCCC2 | i | i | i | 5µM | i | i
CCOc1ccc(Cn2c(-c3ccc(OCC)c(OC)c3)nc3ccccc32)cc1OC | i | i | i | i | nt | nt
COc1ccc(C(=O)c2c(C)c3ccccc3n2CC(O)CNC(C)C)cc1 (stereo not drawn) | i | i | ? | 8.9µM | i | i
COc1cc(/C=C2\CCC/C(=C\c3ccc(O)c(OC)c3)C2=O)ccc1O | -69 | i | i | 8.9µM | nt | i
COc1ccc(CCNc2oc(COc3ccc(Cl)cc3)nc2C#N)cc1OC | -64 | i | i | i | nt | nt
CCOC(=O)C(O)c1ccccc1 (stereo not drawn) | i | nt | nt | nt | nt | nt
C[C@H](CO)N1C[C@H](C)[C@@H](CN(C)C(=O)CCC(F)(F)F)OCc2cnnn2CCCC1=O | i | nt | i | i | nt | nt
O=C(NCCSCc1ccco1)Nc1cc(Cl)cc(Cl)c1 | -71 | i | i | i | i | i
Cc1ccc(Cl)cc1N1CCN(Cc2cc3c(cc2O)CCC3)CC1 | i | i | i | i | 10µM | i
O=C(c1ccco1)N1CCN(C(=O)N2c3ccccc3Sc3ccccc32)CC1 | i | i | i | 3.2µM | ? | i
O=C(CCC(=O)Nc1nnc(C2CCCCC2)s1)Nc1ccc(F)cc1 | i | i | i | i | nt | i
CCC(C)C(=O)N1c2ccccc2C(=C2SC(C(=O)OC)=C(C(=O)OC)S2)C(=S)C1(C)C (stereo not drawn) | i | i | i | i | 10µM | i
Cc1nc2ccccc2c2oc(C(=O)NCC3COc4ccccc4O3)cc12 (stereo not drawn) | -83.7 | i | i | i | i | i
CCn1c(=O)c(CCC(=O)N2CCN(c3ccccn3)CC2)c(C)c2c(C)nn(-c3cccc(C)c3)c21 | -103 | i | i | i | nt | i
O=C(O)c1cc2ccccc2c2c1C(=O)c1ccccc1-2 | i | nt | i | i | nt | nt
CCc1ccc(S(=O)(=O)/N=C2/C=C(Sc3ncn[nH]3)C(=O)c3ccccc32)cc1 | i | i | i | ? | 10µM | i
CN(C)S(=O)(=O)c1ccc(N2CCCC2)c(C(=O)NNC(=O)COc2ccc(Cl)cc2)c1 | i | i | i | i | nt | i
C[n+]1ccc2[nH]c3ccccc3c2c1 | nt | nt | i | i | nt | nt
Cc1ccc(C)c(OCCC(=O)OCC(=O)NNC(=O)c2ccccc2)c1 | i | i | i | i | nt | i
CCOC(=O)C1=C(Cc2ccc(C)cc2)C(=O)c2ccccc2C1=O | nt | i | nt | nt | 10µM | i
SMILES | RXFP1 antagonist | RXFP1 agonist | PTHR1 agonist | HEK293 tox | NPSR antagonist | TSHR antagonist
O=C(OCc1cn([C@H]2C[C@H](c3ccc(Cl)cc3)N(C(=O)c3cccs3)C[C@@H]2O)nn1)c1ccccc1 | i | nt | i | i | nt | nt
Fc1cccc(Cl)c1C1Nc2cccc3cccc(c23)N1 | i | i | i | i | nt | i
CN(C)S(=O)(=O)c1ccc(C(=O)OCC(=O)Nc2cccnc2Cl)cc1 | i | 14µM | i | i | i | i
COc1ccc(NC(=O)CSc2nc(-c3ccccc3)nc3c2Cc2c(CO)cnc(C)c2O3)cc1Cl | i | i | i | i | nt | nt
C=C1C[C@@]23CC[C@H]4[C@@](C)(CCC[C@@]4(C)C(=O)O)[C@@H]2CC[C@]1(O)C3 | nt | nt | nt | nt | nt | i
Nc1c(I)cc(I)c(C(=O)N(CCC(=O)O)c2ccccc2)c1I | i | nt | nt | nt | nt | nt
CN(Cc1ccccc1Cl)C(=O)CNC(=O)C12CC3CC(CC(C3)C1)C2 | i | nt | i | i | nt | nt
CC1CCN(CCCNC(=O)CN2C(=O)CSc3ccc(S(=O)(=O)N4CCOCC4)cc32)CC1 | i | i | i | i | nt | -89
CCn1c(Cl)c(C=O)s/c1=N\S(=O)(=O)c1ccccc1 | -87 | i | i | ? | 10µM | -98
CC(=O)Nc1ccc(C=CC=Cc2cccc([N+](=O)[O-])c2)cc1 | -61 | nt | i | ? | nt | nt
COc1ccc2[nH]c3c(=S)nc[nH]c3c2c1 | i | 15.8µM | i | i | i | i
O=c1cc(-c2c(F)c(F)c(F)c(F)c2F)oc2c(F)c(F)c(F)c(F)c12 | nt | i | nt | nt | 3.2µM | -76
Cc1ccc(CNC(=O)c2ccc(Cn3nc(C)cc3C)o2)cc1 | -117 | i | i | i | nt | i
CCCNC1(C(N)=O)CCN(Cc2ccccc2)CC1 | i | nt | i | i | nt | nt
CCc1nnc(NC(=S)Nc2ccccc2)s1 | i | i | i | ? | i | i
CCc1nnc(NC(=O)c2cccc(S(=O)(=O)N3CCc4ccccc43)c2)s1 | i | i | i | i | i | i
Cc1ccc(Cl)cc1N1CCN(C(=O)c2ccc(CN3CCOCC3)cc2)CC1 | i | i | i | i | i | i
CN(C)CCN(Cc1ccsc1)c1ccccn1 | i | nt | nt | nt | nt | nt
ON=C1c2cc(OCCN3CCCCC3)ccc2-c2ccc(OCCN3CCCCC3)cc21 | i | i | i | 3.5µM | nt | i
CN1C(=O)/C(=C/c2ccc(OCc3ccccc3F)cc2)NC1=S | i | i | i | i | nt | -70
O=C(NC1CC1)C1CCN(c2ccc(S(=O)(=O)N3CCOCC3)cc2)CC1 | i | i | i | i | i | i
Cc1cc(NC(=O)CSc2ncnc3c2cnn3-c2ccccc2)no1 | i | i | i | i | i | i
Cc1ccccc1C(=O)Nc1ccc(C(=O)N2CCCC(O)c3cc(Cl)ccc32)c(C)c1 (stereo not drawn) | i | nt | nt | nt | nt | nt
O=C(/C=C/c1cccc2ccccc12)c1ccncc1 | -71 | i | i | ? | i | i
COc1cc(/C=C2\CC/C(=C\c3cc(OC)c(OC)c(OC)c3)C2=O)cc(OC)c1OC | i | i | i | i | i | i
COc1ccc2sc(-c3ccc(S(C)(=O)=O)cc3)c(C#CCO)c2c1 | nt | nt | i | i | nt | -78
O=C(NCC(=O)N1CCN(S(=O)(=O)c2ccccc2)CC1)c1ccc2ccccc2c1 | i | i | i | ? | nt | i
O=S(=O)(O)c1cccc2c(N=Nc3ccc(O)c4ncccc34)cccc12 | i | i | i | 11µM | nt | i
O=C(/C=C/c1ccc(O)c(O)c1)O[C@@H]1C[C@@](OC(=O)/C=C/c2ccc(O)c(O)c2)(C(=O)O)C[C@@H](O)[C@@H]1O | i | nt | nt | nt | nt | nt
